In the library only some 19% were active in any assay of this set; here they are far more common.
HT1080-NT tox = kills 2HG-producing HT-1080-NT fibrosarcoma cells | HT-1080-NT fibrosarcoma viability, CellTiter-Glo ATP luminescence, 48 h | Potency, µM (series often up to 46.1 µM), without a hit: at the highest dose activity, negative = less viability, usual class: cytotoxic | hit rate 1.6% among 360,000 | AID 686970;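 further: NT is the 2HG producing partner of a matched IDH1 knockdown line; 0% = DMSO-treated cells and -100% = media-only wells without cells; nearly all actives have a fitted effect of over 55% in size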
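HT-1080-NT; 750 cells/well; 5% FBS RPMI; 48 h compound, 37 degrees C; CellTiter-Glo luminescence; curve fitting and curve-class assignment.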
TDP1 cell CPT = DT40-hTDP1 cell growth loss with CPT; chicken DT40 Tdp1-/-;hTDP1 cells + 20 nM CPT, ATP luminescence, 48 h; Potency, µM (highest dose often 46.2 µM), for inactives: at the top dose activity change, negative = growth inhibition, hits mostly inhibitors; hit rate 12% among 420,000; AID 686979; further: nearly all actives have a fitted effect of over 55% in size
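Cell growth measured by CellTiter-Glo luminescence after a minimum 48 h, 37 C compound exposure with 20 nM CPT in Tdp1-knockout DT40 cells stably expressing hTDP1, seeded 400/well; qHTS titration format.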
KB-3-1 tox = KB-3-1 parental cell cytotoxicity | AID 1347075 | KB-3-1 viability, CellTiter-Glo ATP luminescence, 72 h | hit rate 1.4% among 400,000 | Potency, µM (series often up to 46.1 µM), usual class: cytotoxic; further: nearly all actives have a fitted effect of over 60% in size
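KB-3-1 parental drug-naive adenocarcinoma cells in DMEM/10% FBS, incubated 72 h at 37 C with pin-transferred compounds across a concentration series. Viability by CellTiter-Glo luminescence; concentration-response curves fitted after normalization.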
HT1080 IDH1KD tx = kills HT-1080 cells with IDH1 knockdown | HT-1080 IDH1 knockdown viability, ATP luminescence, 48 h | Potency, µM (highest dose often 46.1 µM), for inactives: top-dose activity, negative = toxicity, usual class: cytotoxic | hit rate 2% among 360,000 | AID 686971;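 further: 0% = DMSO wells and -100% = cell-free medium wells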
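Assay cells: HT-1080 with IDH1 knockdown, 750 per well, RPMI/5% FBS. Exposure: 48 h at 37 °C following 2 h pre-incubation. Read: CellTiter-Glo luminescence; fitted concentration-response, curve class assigned.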
KB-V1 MDR tox = kills drug-selected multidrug resistant KB-V1 cells; hit rate 3.4% among 400,000; Potency, µM (doses to about 46.1 µM), hits mostly cytotoxic; KB-V1 MDR cells viability, CellTiter-Glo, 72 h; further: nearly all actives have a fitted effect of over 60% in size
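KB-V1 MDR subline cells in DMEM (phenol-red free, 10% FBS) exposed to compounds in qHTS concentration series for 72 h at 37 degrees C. Viability read by CellTiter-Glo luminescence; concentration-effect curves fitted after normalization and correction.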
TDP1 cell noCPT = qHTS for Inhibitors of human tyrosyl-DNA phosphodiesterase 1 (TDP1): qHTS in cells in absence of CPT; DT40 Tdp1-/- hTDP1 cells, no CPT, ATP luminescence, 48 h; AID 686978, 2013; hit rate 15% among 420,000; Potency, µM (titrated, usually from 46.2 µM), for inactives: top-dose activity change, negative = growth inhibition, usual class: inhibitors; further: nearly all actives have a fitted effect of over 55% in size
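Readout: luminescence from CellTiter-Glo after 30 min in the dark at RT. Cells: DT40 Tdp1-/- with stable hTDP1, 400/well. Exposure: compounds alone, ≥48 hr, 37 °C.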
Active calls of the source: *; i = inactive; ? = inconclusive; nt = not tested or not shown; [ ] = dose if it differs, or a comment. The call rests on the fitted dose curve; in most records, active means well fitted curve in the direction sought with a large enough effect; inconclusive means small, poorly fitted or top-dose-only effect, or another doubt; inactive means no such curve, though single readings can be large; an effect the other way counts as inactive or inconclusive. Unless noted, on the % scale 0 is the no-effect control and ±100 the full control effect; potency means the concentration at half of the fitted maximal effect.

SMILES	HT1080-NT tox	TDP1 cell CPT	KB-3-1 tox	HT1080 IDH1KD tx	KB-V1 MDR tox	TDP1 cell noCPT
CCc1nc2ccc(C(=O)Nc3cccc(OC)c3)cn2c1N(CC)Cc1cccc(Br)c1	?	18µM*	?	?	?	?
O=C(c1cccc(Br)c1)N1CCN(S(=O)(=O)N2CCCCCC2)CC1	-2%	-19%	i	-4%	i	-23%
COc1ccccc1CNC(=O)C1CC2Cn3c(nc4cc(C)c(C)cc43)C2N1C (centres undefined)	-9%	-17%	13µM*	-4%	i	-28%
O=C(c1ccccc1)c1ccccc1C(=O)N1CCN(C(=O)c2ccccc2)CC1	-2%	?	i	3%	i	?
COc1ccc(/C=N/Nc2cc(C)nc3ccc(OC)cc23)c(OC)c1	23µM*	12µM*	?	5.2µM*	?	5.8µM*
CCCCOc1cccc(NC(=O)c2cccc(C(=O)Nc3cccc(OCCCC)c3)c2)c1	nt	18µM*	nt	nt	nt	7.3µM*
Cc1sc2nc(C(C)C)nc(SCC(=O)N3c4ccccc4CC3C)c2c1C (centres undefined)	8%	?	i	17%	18µM*	?
CCCNC(=O)c1ccc2c(c1)C1C3CCC(C3)C1C(c1ccccc1)N2 (centres undefined)	-16%	21µM*	?	-22%	21µM*	?
C=C[C@](C)(CC[C@@]1(C)C(C)CC(OC2OC(C)C(OC3OC(COC(C)=O)C(O)C(O)C3O)C(O)C2O)[C@@]2(C)C(C)=CCCC12)OC1OC(C)C(O[C@@H]2O[C@@H](C)C(O)C(O)[C@H]2O)C(O)C1O (some centres undefined)	6%	4%	i	8%	i	0%
O=C1N=C(N2CCCCC2)S/C1=C\c1ccc(Br)cc1	6%	-23%	i	10%	i	?
CCN(CC)c1ccc(C(=O)NCc2ccc3c(c2)CCN3C(=O)c2ccccc2)cc1	nt	21µM*	i	nt	i	23µM*
O=C(NCC(c1ccco1)S(=O)(=O)c1cccs1)c1ccc(F)c(F)c1 (centres undefined)	nt	13µM*	i	nt	i	16µM*
CCOc1ccccc1NC(=O)C1CCCN(S(=O)(=O)c2ccc(OC)c(C)c2)C1 (centres undefined)	5%	?	i	11%	i	16µM*
COc1ccc(-c2nn(-c3ccccc3)cc2/C=N/Nc2ccc3ccccc3n2)cc1OC	-4%	3.3µM*	i	-2%	?	4.1µM*
Cc1ccc(OCC(=O)Nc2cc(NC(=O)COc3ccc(C)cc3)cc(C(=O)O)c2)cc1	5%	-2%	i	5%	i	5%
Cc1cccc(NC(=O)c2csnn2)n1	12%	2%	i	14%	?	-1%
Cc1ccc(CNC(=O)CCn2cnc3ccccc3c2=O)cc1	nt	-3%	i	nt	i	0%
O=C(Cn1cc([N+](=O)[O-])cn1)Nc1cccnc1	11%	8%	i	14%	i	14%
FC(F)(F)c1cccc(Sc2nc(-c3ccccc3)nnc2C(F)(F)F)c1	?	8.2µM*	21µM*	?	?	12µM*
CN(Cc1ccccc1)C(=O)c1ccc(NC(=O)Cc2ccc(NC(=O)C3CCN(C(=O)C4CCC4)CC3)cc2)cc1	-8%	?	i	-8%	i	?
CCOC(=O)N1CCN(C(=O)C(C)N(c2ccc(Oc3ccccc3)cc2)S(C)(=O)=O)CC1 (centres undefined)	12%	?	i	4%	?	13µM*
CCC(=O)N1CCc2cc(CNC(=O)Nc3ccc(OC)cc3OC)ccc21	nt	-7%	i	nt	i	-8%
COc1cccc(OCC(O)CN2CCC(Cc3ccccc3)CC2)c1 (centres undefined)	-19%	?	?	-17%	i	18µM*
Cc1cc(NC(=O)COc2ccc3c(C)c(C)c(=O)oc3c2)no1	11%	0%	i	9%	i	8%
NC(N)=NCc1cccc(I)c1	-26%	6.5µM*	i	?	i	2.9µM*
SMILES	HT1080-NT tox	TDP1 cell CPT	KB-3-1 tox	HT1080 IDH1KD tx	KB-V1 MDR tox	TDP1 cell noCPT
Cc1c(C(=O)COC(C)(C)C)[nH]c2ccccc12	5%	21µM*	i	-1%[9.24 µM]	i	?
Cc1ccc(S(=O)(=O)Cc2ccc(C(=O)NC3CCCCCC3)o2)cc1	-2%	?	i	10%	i	?
CN1CCN(C(c2cccc(Cl)c2)c2ccccc2Cl)CC1 (centres undefined)	-13%	?	?	-20%	i	?
Cc1oc(-c2ccccc2NC(=O)c2ccccc2)nc1CNC(=O)C1CC(=O)OC12CCCCC2 (centres undefined)	nt	-4%[9.04 µM]	nt	nt	nt	5%
O=C(Nc1nc2c(F)cccc2s1)c1ccc2c(c1)OCCO2	nt	?	i	nt	i	?
Cc1cc(O)cc(C)c1Cl	?	1%	i	3%	i	-12%
Cc1ccc(S(=O)(=O)Nc2cccc(C(=O)NCc3cccnc3)c2)cc1F	?	?	7.3µM*	6.5µM*	i	4.6µM*
CC(=O)N1c2ccc(S(=O)(=O)N(C)CC(=O)NC3CCCC3)cc2CC1C (centres undefined)	17%	?	i	6%	i	0%
Cc1ccc(C(=O)NCc2ccc(N(C)C)cc2)cc1NC(=O)c1nsc2ccccc12	nt	?	i	nt	i	16µM*
Cn1c(=O)c2c(nc(SCC(=O)Nc3ccccc3F)n2Cc2ccccc2F)n(C)c1=O	nt	-27%	i	nt	i	2.9µM*
COC(=O)c1ccc(NC(=O)C(=O)N2CCN(C(=S)Nc3ccc(OC)cc3)CC2)cc1	-6%	-7%	i	-6%	21µM*	?
COc1ccccc1/C=C/c1nc(C#N)c(N(C)C)o1	5%	?	i	5%	i	16µM*
CCOC(=O)C1=C(C)N(C[C@@H]2CC[C@@H](Cc3ccc(-c4ccccc4)cc3)O2)C(=O)NC1C1CC1 (some centres undefined)	4%	?	i	4%	i	21µM*

Assay outcomes from PubChem.
